Test [1] in a line: Quantitative High-Throughput drug screen in 47 multiple myeloma cell lines against the NCATS MIPE library collection: FR4_PLB cell viability assay (AID 1918924; also: nearly all actives have a fitted effect of over 35% in size; also: potency is read from the fitted curve at half-maximal effect). In outline:
(§1)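 Steps: seed 500 cells per well; pin-transfer MIPE 4.0 library; incubate 48 h at 37C, 5% CO2, humidified; add CellTiter-Glo, 5 min room temperature; read luminescence.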

The nature of test [2]: Quantitative High-Throughput drug screen in 47 multiple myeloma cell lines against the NCATS MIPE library collection: Delta47_JCRB cell viability assay (AID 1918925; also: nearly all actives have a fitted effect of over 45% in size; also: potency is read from the fitted curve at half-maximal effect). In outline:
(§2)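 Luminescent ATP measurement with CellTiter-Glo gives viability, scaled between DMSO-only wells (100%) and media-only wells (0%). Cells, 500 per well, faced library compounds for 48 hours at 37C.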

Test [3] in a line: Quantitative High-Throughput drug screen in 47 multiple myeloma cell lines against the NCATS MIPE library collection: EJM_DSMZ cell viability assay (AID 1918926; also: nearly all actives have a fitted effect of over 30% in size; also: potency is read from the fitted curve at half-maximal effect). In outline: as §2
A short description of test [4]: Quantitative High-Throughput drug screen in 47 multiple myeloma cell lines against the NCATS MIPE library collection: AMO1_DSMZ cell viability assay (AID 1918927; also: nearly all actives have a fitted effect of over 30% in size; also: potency is read from the fitted curve at half-maximal effect). In outline: as §2
Test [5] in a line: Quantitative High-Throughput drug screen in 47 multiple myeloma cell lines against the NCATS MIPE library collection: ARP1_JJKsccF8 cell viability assay (AID 1918928; also: nearly all actives have a fitted effect of over 40% in size; also: potency is read from the fitted curve at half-maximal effect). In outline:
(§3)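 Each line was plated at 500 cells/well and treated 48 h with library drugs. Viability came from CellTiter-Glo luminescence relative to DMSO and cell-free medium controls.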

Test [6] can be described thus: Quantitative High-Throughput drug screen in 47 multiple myeloma cell lines against the NCATS MIPE library collection: Karpas620_DSMZ cell viability assay (AID 1918959). Also: nearly all actives have a fitted effect of over 30% in size. Also: potency is read from the fitted curve at half-maximal effect. A digest of the protocol:
as §1

Test [7] is described as follows: Quantitative High-Throughput drug screen in 47 multiple myeloma cell lines against the NCATS MIPE library collection: JIM1_ECACC cell viability assay (AID 1918964; also: potency is read from the fitted curve at half-maximal effect). In outline:
as §2

The nature of test [8]: Quantitative High-Throughput drug screen in 47 multiple myeloma cell lines against the NCATS MIPE library collection: JJN3_DSMZ cell viability assay (AID 1918966; also: nearly all actives have a fitted effect of over 50% in size; also: potency is read from the fitted curve at half-maximal effect). A digest of the protocol: as §2
The nature of test [9]: Quantitative High-Throughput drug screen in 47 multiple myeloma cell lines against the NCATS MIPE library collection: KMS27_JCRB cell viability assay (AID 1918970). Also: nearly all actives have a fitted effect of over 30% in size. Also: potency is read from the fitted curve at half-maximal effect. The following applies: KMS27 myeloma cells, CellTiter-Glo ATP viability, 48 h; viability (% of DMSO): at 45.8 µM (top of the series). A digest of the protocol: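 CellTiter-Glo luminescence after 48 h drug exposure at 37 °C; 500 cells/well, 1536-well format, pin-tool compound addition; DMSO = 100%, media-only = 0% viability.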
(In general: ATP-based viability assays read luminescence as a measure of living cells.)

Test [10] in a line: Quantitative High-Throughput drug screen in 47 multiple myeloma cell lines against the NCATS MIPE library collection: KMS12BM_JCRB cell viability assay (AID 1918971). Also: nearly all actives have a fitted effect of over 35% in size. Also: potency is read from the fitted curve at half-maximal effect. In outline:
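Relative luminescence from CellTiter-Glo served as the viability signal, referenced to DMSO-treated (100%) and cell-free medium (0%) controls. Treatment lasted 48 hours at 37C with 500 cells per well.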

Test [11] in a line: Quantitative High-Throughput drug screen in 47 multiple myeloma cell lines against the NCATS MIPE library collection: ARD_JJKsccE7 cell viability assay (AID 1918929; also: potency is read from the fitted curve at half-maximal effect). In outline:
as §2

Test [12] can be described thus: Quantitative High-Throughput drug screen in 47 multiple myeloma cell lines against the NCATS MIPE library collection: JIM3_ECACC cell viability assay (AID 1918963; also: nearly all actives have a fitted effect of over 35% in size). In outline: as §1
Test [13] in a line: Quantitative High-Throughput drug screen in 47 multiple myeloma cell lines against the NCATS MIPE library collection: INA6_PLB cell viability assay (AID 1918965; also: nearly all actives have a fitted effect of over 55% in size; also: potency is read from the fitted curve at half-maximal effect). A digest of the protocol:
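CellTiter-Glo luminescence (ATP) after 48 h compound exposure, 37C/5% CO2; 500 cells/well; MIPE 4.0 approved/investigational drugs pinned in; DMSO = 100%, media only = 0% viability.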

Test [14] in a line: Quantitative High-Throughput drug screen in 47 multiple myeloma cell lines against the NCATS MIPE library collection: H1112_PLB cell viability assay (AID 1918967; also: nearly all actives have a fitted effect of over 30% in size; also: potency is read from the fitted curve at half-maximal effect). In outline: as §2
Test [15] can be described thus: Quantitative High-Throughput drug screen in 47 multiple myeloma cell lines against the NCATS MIPE library collection: KMM1_JCRB cell viability assay (AID 1918960). Also: nearly all actives have a fitted effect of over 30% in size. Also: potency is read from the fitted curve at half-maximal effect. In outline: as §3
Test [16] in a line: Quantitative High-Throughput drug screen in 47 multiple myeloma cell lines against the NCATS MIPE library collection: KHM11_PLB cell viability assay (AID 1918962). Also: nearly all actives have a fitted effect of over 35% in size. Also: potency is read from the fitted curve at half-maximal effect. A digest of the protocol: as §1
Test [17] is described as follows: Quantitative High-Throughput drug screen in 47 multiple myeloma cell lines against the NCATS MIPE library collection: Karpas25_ECACC cell viability assay (AID 1918968). A digest of the protocol:
as §2

SMILES strings stand for the structures. Results filed as inconclusive are left out. Calls of active or inactive are those of the source. Calls follow the shape of the dose curve; as a rule, active = well fitted curve in the direction sought with a large enough effect; inconclusive = small, poorly fitted or top-dose-only effect, or another doubt; inactive = no such curve, though single readings can be large; an effect the other way counts as inactive or inconclusive.

In the case of `N=C1SC(=Cc2ccc(-c3ccc4c(c3)C(=O)NC4=O)o2)C(=O)N1c1ccc(Br)cc1`, the Potency in test [1] is 3.32 µM (active); in test [3], 4.18 µM (active); in test [5] it was 3.32 µM (active); in test [8], 2.96 µM (active); in [10], 4.18 µM (active). In addition, the Potency entry in test [2], in test [4], in test [6], in [7] and in test [9] was “inactive” in each case.
Consider `CON(C)C(=O)N1N=C(c2cc(F)ccc2F)S[C@]1(CCCN)c1ccccc1`, for which the Potency result in test [1], in [2], in test [3], in [6], in [12] and in test [13] was “inactive” each time. Besides, the Potency entry in test [14] and in [10] was “inactive” throughout. The Potency in test [4], in test [11] and in test [9] was 0.001 µM (active) each time.
As to `CCOC(=O)[C@H](CCc1ccccc1)N[C@@H](C)C(=O)N1CCCC1C(=O)O` (some centres not stated), the Potency entry in test [1], in test [2], in [4], in test [5], in [11] and in [6] was “inactive” each time. In addition, the Potency entry in [15], in test [16], in test [8], in test [14] and in test [10] was “inactive” in each case.
In the case of `CCN(CC)CCCCNc1nc2cc(Cl)c(Cl)cc2nc1-c1ccc(-c2cccs2)s1`, the Potency in test [1] was 10.5 µM (active); in [2], 7.43 µM (active); in [3], 11.8 µM (active); in test [5], 7.43 µM (active); in test [11] it was 8.33 µM (active); in test [6] it was 9.35 µM (active). The Potency was 9.35 µM (active) in test [15]; 10.5 µM (active) in [16]; 9.35 µM (active) in test [7]; 4.69 µM (active) in [13]; 23.5 µM (active) in test [8]; 7.43 µM (active) in test [14]. The Potency in test [17] was 8.33 µM (active); in [9] it was 8.33 µM (active); in test [10] it was 16.6 µM (active).

Source of the values: PubChem BioAssay (NCATS).
